Assay outcomes: PubChem, National Center for Advancing Translational Sciences (NCATS)
Sampled rows, rich in hits. Any-hit rate of the full collection: about 7.4%.
ELG1 genotoxic: inducers of genotoxicity in HEK293T ELG1-luciferase cells | HEK293T ELG1-luciferase reporter, luminescence, 16 h | Potency, µM (highest dose often 46 µM), actives largely listed as activators | 330,000 tested, 1.3% active; further: nearly all actives have a fitted effect of over 60% in size
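ELG1-luciferase HEK293T cells, 2,000/well; compound pinned in; 16 hr, 37 °C, 5% CO2; ONE-Glo, 30 min RT; luminescence on CCD imager.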
NPC1 promoter act: activates the NPC1 promoter | Huh7 NPC1 promoter luciferase reporter, 24 h | Potency, µM (titrated, usually from 9.22 µM), usual class: activators | 320,000 tested, 2.4% active; further: nearly all actives have a fitted effect of over 60% in size
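Luminescence from an NPC1 promoter-driven luciferase reporter in stably transfected Huh7 cells was measured after 24 h compound treatment at 37 °C, followed by 10 min ambient incubation with luciferase detection reagent.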
Rab9 prom act: Rab9 promoter activation; Potency, µM (highest dose often 9.22 µM), actives largely listed as activators; Huh7 Rab9 promoter-luciferase reporter, luminescence, 24 h; 320,000 tested, 2.8% active; further: nearly all actives have a fitted effect of over 60% in size
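Steps: seed 1500 Huh7 Rab9-luc cells per well, rest 2 h at 37 °C; add compound in DMSO; incubate 24 h; add luciferase reagent, 10 min ambient; read luminescence.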
SMN2 splice up: SMN2 splice variant enhancement; HEK293 SMN2-luciferase splicing reporter, luminescence, 30-36 h; Potency, µM (top dose mostly 46.1 µM), usual class: activators; 210,000 tested, 2.8% active; further: nearly all actives have a fitted effect of over 55% in size
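HEK293 cells carry an SMN2 minigene-luciferase reporter in which exon 7 inclusion puts luciferase in frame. Cells were seeded at 2000 cells/well, attached for 10-12 hours, then exposed to compounds for 30-36 hours at 37C before ONE-Glo luminescence.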
FLuc counter: counter-screen for miR-21 project: firefly luciferase inhibitors or activators; P08659; purified FLuc, Km substrates, luminescence inhibition; Potency, µM (highest dose often 57.5 µM), actives largely listed as inhibitors; 360,000 tested, 6.9% active; AID 588342; further: nearly all actives have a fitted effect of over 55% in size
Target sequence (P08659 whole entry, looked up): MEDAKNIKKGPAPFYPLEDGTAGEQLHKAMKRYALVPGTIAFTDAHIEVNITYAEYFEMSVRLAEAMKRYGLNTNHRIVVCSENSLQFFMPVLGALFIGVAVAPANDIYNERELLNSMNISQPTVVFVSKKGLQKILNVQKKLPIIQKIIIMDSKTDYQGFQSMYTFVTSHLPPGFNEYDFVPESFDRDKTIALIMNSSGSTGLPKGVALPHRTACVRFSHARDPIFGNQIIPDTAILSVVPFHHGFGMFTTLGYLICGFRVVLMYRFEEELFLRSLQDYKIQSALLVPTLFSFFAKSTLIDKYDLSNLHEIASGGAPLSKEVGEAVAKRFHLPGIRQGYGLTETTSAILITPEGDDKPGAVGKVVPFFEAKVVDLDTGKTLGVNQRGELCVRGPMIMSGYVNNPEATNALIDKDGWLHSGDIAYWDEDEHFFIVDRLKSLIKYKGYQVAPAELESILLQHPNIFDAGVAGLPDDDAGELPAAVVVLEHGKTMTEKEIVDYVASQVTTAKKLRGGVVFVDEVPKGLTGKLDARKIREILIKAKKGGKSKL
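Purified P. pyralis luciferase (10nM final) with 10uM D-luciferin and 10uM ATP (Km levels) in 50mM Tris acetate pH 7.5, 10mM Mg acetate, 0.01% Tween-20, 0.05% BSA; qHTS 6-point titration, ~60 µM downward; luminescence read.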
Of the large screens only hits and unclear results are named; the others gave an inactive call. The call rests on the fitted dose curve; in most records, active means well fitted curve in the direction sought with a large enough effect; inconclusive means small, poorly fitted or top-dose-only effect, or another doubt; inactive means no such curve, though single readings can be large; an effect the other way counts as inactive or inconclusive.

O=C(CN1C(=O)c2ccccc2S1(=O)=O)c1ccccc1	NPC1 promoter act inconclusive, Rab9 prom act inconclusive, FLuc counter 0.6µM
Cc1ccc(-c2nc3ccccc3[nH]2)cc1NC(=S)NC(=O)c1ccccc1Br	FLuc counter 5.36µM
N#C/C(=N\Nc1ccc(S(=O)(=O)N2CCCCCC2)cc1)C(N)=S	FLuc counter inconclusive
O=C(CSc1nnc(-c2ccccc2Cl)o1)N1CCCc2ccccc21	FLuc counter 24µM (no result: ELG1 genotoxic, NPC1 promoter act, Rab9 prom act)
CC(=O)Nc1cccc(NC(=O)c2ccc(Br)cc2)c1	Rab9 prom act inconclusive, FLuc counter 24µM
Oc1ccc(N=Nc2c(O)ccc3ccccc23)cc1	FLuc counter 27µM
COc1ccc(NC(=O)N2CCCC3(CCN(C(C)=O)CC3)C2)cc1	none (no result: ELG1 genotoxic, NPC1 promoter act, Rab9 prom act, FLuc counter)
CCc1ccc(NC(=O)CSc2ccc(-c3sc(-c4ccccc4)nc3C)nn2)cc1	none (no result: ELG1 genotoxic, NPC1 promoter act, Rab9 prom act, SMN2 splice up)
O=C(O)c1ccc(Nc2nc3ccccc3n3cnnc23)cc1	FLuc counter 7.6µM (no result: ELG1 genotoxic, NPC1 promoter act, Rab9 prom act)
O=C(Nc1cccc(O)c1)c1ccc(NC(=O)c2cccs2)cc1	ELG1 genotoxic inconclusive, NPC1 promoter act inconclusive, FLuc counter 15µM (no result: SMN2 splice up)
CCOC(=O)c1c(C)[nH]c(C(=O)COC(=O)C2CC2C)c1C (stereo not drawn)	ELG1 genotoxic 2.6µM, NPC1 promoter act 3.5µM, Rab9 prom act 3.2µM, SMN2 splice up inconclusive, FLuc counter 3.4µM
Cc1ccc(C)c(NC(=O)CSc2ncc3c(n2)-c2cc(Cl)ccc2N(Cc2ccccc2F)S3(=O)=O)c1	none (no result: ELG1 genotoxic, NPC1 promoter act, Rab9 prom act, SMN2 splice up)
CCC(C)(C)NC(=S)Nc1ccc(-c2nc3ccc(C)cc3s2)cc1	ELG1 genotoxic 9.2µM, NPC1 promoter act 4.5µM, Rab9 prom act 2.8µM, FLuc counter 2.7µM
COc1ccc(C2=NC(c3ccccc3)CO2)cc1 (stereo not drawn)	ELG1 genotoxic inconclusive, NPC1 promoter act 3.2µM, Rab9 prom act 3.5µM, SMN2 splice up inconclusive, FLuc counter 1.5µM
COc1ccc(-c2c(C)nn(-c3ccccc3)c2N)cc1	ELG1 genotoxic inconclusive, NPC1 promoter act inconclusive, Rab9 prom act inconclusive, SMN2 splice up inconclusive, FLuc counter 21.3µM
COc1ccc([C@]23Cc4ccccc4C(O2)c2c(c4ccc(OC)cc4oc2=O)O3)cc1	FLuc counter 3.1µM (no result: ELG1 genotoxic, SMN2 splice up)
COc1cccc(NC(=O)CC(=O)Nc2ccc3nc4n(c(=O)c3c2)CCCCC4)c1	none (no result: ELG1 genotoxic, NPC1 promoter act, Rab9 prom act)
CC(=O)c1cccc(NC(=O)C(CC(C)C)NS(=O)(=O)c2ccc3c(c2)CCN3C(C)=O)c1 (stereo not drawn)	none (no result: ELG1 genotoxic, NPC1 promoter act, Rab9 prom act)
Cc1cc(Br)ccc1NC(=O)c1coc(=O)c2ccccc12	none (no result: ELG1 genotoxic, NPC1 promoter act, Rab9 prom act)
Cc1cc(C)nc(SC/C=C/c2ccccc2)n1	FLuc counter inconclusive (no result: SMN2 splice up)
Cc1ccc(OCc2ccc(-c3ccccc3)cc2)c([N+](=O)[O-])n1	FLuc counter inconclusive (no result: SMN2 splice up)
C=C(C)CNC(=O)c1ccc2nc(Cc3ccc(OC)cc3)oc2c1	ELG1 genotoxic inconclusive, NPC1 promoter act 2.24µM, Rab9 prom act 2.82µM, FLuc counter 10.7µM (no result: SMN2 splice up)
Nc1nc(N2CCN(C(=O)c3ccco3)CC2)nc2ccccc12	Rab9 prom act inconclusive, SMN2 splice up 13µM, FLuc counter 19µM
COCC(=O)Nc1cc(Cl)ccc1C	none
COc1ccc(Nc2nnc(SCC(=O)c3cc(C)n(CC4CCCO4)c3C)s2)cc1 (stereo not drawn)	FLuc counter 3.79µM
Cc1ccc(-n2c(C)cc(C(=O)NS(=O)(=O)c3ccc(C)cc3)c2C)cc1	none
O=C(Cn1c(=O)nc(-c2ccccc2)c2cc(Cl)ccc21)NCCc1ccccc1	none (no result: ELG1 genotoxic, NPC1 promoter act, Rab9 prom act, SMN2 splice up)
O=C(C[n+]1cn(C(F)F)c2ccccc21)c1ccc(OC(F)F)cc1	ELG1 genotoxic 16µM, NPC1 promoter act inconclusive, Rab9 prom act inconclusive, SMN2 splice up inconclusive, FLuc counter inconclusive
CCCCOC(=O)c1ccc(NC(=O)CSc2nc3c(c(=O)[nH]2)CCCC3)cc1	none (no result: ELG1 genotoxic, NPC1 promoter act, Rab9 prom act, SMN2 splice up)
Cc1cccc(C(=O)NCCc2csc(C)n2)c1	SMN2 splice up 1.6µM
COc1cc(/C=C2/C(=O)NN(c3ccc(F)cc3)C2=O)cc(Cl)c1O	FLuc counter 21µM (no result: SMN2 splice up)
CC(C)c1ccc(C2Sc3ccccc3NC3=C2C(=O)c2ccccc23)cc1 (stereo not drawn)	FLuc counter 6µM (no result: ELG1 genotoxic, NPC1 promoter act, Rab9 prom act)
O=C(N/N=C/c1ccccn1)c1ccccc1	ELG1 genotoxic inconclusive, NPC1 promoter act inconclusive, Rab9 prom act 3.5µM, SMN2 splice up 11µM, FLuc counter 11µM
CCCCNC(=O)CCC(=O)Nc1ccc2nc(N3CCOCC3)cc(C)c2c1	NPC1 promoter act inconclusive, Rab9 prom act inconclusive, FLuc counter 15µM
Oc1ccccc1C1=Nc2nc3ccccc3n2C(c2ccccc2)C1 (stereo not drawn)	ELG1 genotoxic inconclusive, FLuc counter 10.7µM
Clc1ccc(OCc2cnc(Cl)s2)cc1	FLuc counter 15µM
COC(=O)Cn1c(SCc2ccccc2)nc2ccccc21	ELG1 genotoxic inconclusive, FLuc counter 15µM
COc1ccc(OC)c(Nc2nc(-c3sc(C)nc3C)cs2)c1	FLuc counter inconclusive
COc1ccccc1Nc1nc2ccccc2n1C	ELG1 genotoxic inconclusive, NPC1 promoter act inconclusive, Rab9 prom act 2.8µM, SMN2 splice up 11µM, FLuc counter 15µM
CCCc1ccc(C(=O)O/N=C(\N)c2ccccn2)cc1	ELG1 genotoxic 0.41µM, FLuc counter 0.067µM (no result: SMN2 splice up)
Clc1cccc(-c2ccc3ncnc(NCc4ccc5c(c4)OCO5)c3c2)c1	none (no result: ELG1 genotoxic, SMN2 splice up)
c1ccc(-c2n[nH]c(-c3ccccn3)n2)cc1	ELG1 genotoxic inconclusive, NPC1 promoter act 2µM, Rab9 prom act 3.5µM, SMN2 splice up 11µM, FLuc counter 12µM
CSc1nnc2c(n1)OC(C)=Nc1ccccc1-2	none
CCOc1ccc(CCNC(=O)Cn2nc(CC)n3c(cc4c(OC)cccc43)c2=O)cc1OCC	none (no result: ELG1 genotoxic, NPC1 promoter act, Rab9 prom act)
